A short description of assay [1]: qHTS assay for small molecule agonists of the p53 signaling pathway - cell viability (AID 651633; calls by dose curve; also: nearly all actives have a fitted effect of over 30% in size; also: potency is read from the fitted curve at half-maximal effect). The procedure, abridged:
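p53RE-bla cells were treated with compound for 16 hours at 37 C. Cytotoxicity was then measured as CellTiter-Glo luminescence after 30 min at room temperature.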
In general terms: In qHTS, concentration-response curves come from the screen itself.

Assay [2] can be described thus: qHTS assay to test for compound auto fluorescence at 535 nm (green) in HepG2 cell free culture (AID 720686).
For assay [3], the target named is Glucocorticoid receptor (Homo sapiens) (UniProt P04150). Briefly: qHTS assay to identify small molecule agonists of the glucocorticoid receptor (GR) signaling pathway (AID 720691; active = well fitted activation curve with a large enough effect in the signal ratio in the repeat runs, not every such curve was filed as active; inconclusive = weak or mixed curves, or effect the other way; inactive = no such curve, though single readings can be large or run the other way; the % refers to the signal ratio). In short, it runs like this: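 Fluorescence intensity from LiveBLAzer B/G FRET substrate (2 h, room temperature) reports beta-lactamase expression driven by the glucocorticoid response element in GR-bla HeLa cells after 18 h compound exposure at 37 C.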
Glucocorticoid receptor (Homo sapiens), sequence (P04150 whole entry, looked up): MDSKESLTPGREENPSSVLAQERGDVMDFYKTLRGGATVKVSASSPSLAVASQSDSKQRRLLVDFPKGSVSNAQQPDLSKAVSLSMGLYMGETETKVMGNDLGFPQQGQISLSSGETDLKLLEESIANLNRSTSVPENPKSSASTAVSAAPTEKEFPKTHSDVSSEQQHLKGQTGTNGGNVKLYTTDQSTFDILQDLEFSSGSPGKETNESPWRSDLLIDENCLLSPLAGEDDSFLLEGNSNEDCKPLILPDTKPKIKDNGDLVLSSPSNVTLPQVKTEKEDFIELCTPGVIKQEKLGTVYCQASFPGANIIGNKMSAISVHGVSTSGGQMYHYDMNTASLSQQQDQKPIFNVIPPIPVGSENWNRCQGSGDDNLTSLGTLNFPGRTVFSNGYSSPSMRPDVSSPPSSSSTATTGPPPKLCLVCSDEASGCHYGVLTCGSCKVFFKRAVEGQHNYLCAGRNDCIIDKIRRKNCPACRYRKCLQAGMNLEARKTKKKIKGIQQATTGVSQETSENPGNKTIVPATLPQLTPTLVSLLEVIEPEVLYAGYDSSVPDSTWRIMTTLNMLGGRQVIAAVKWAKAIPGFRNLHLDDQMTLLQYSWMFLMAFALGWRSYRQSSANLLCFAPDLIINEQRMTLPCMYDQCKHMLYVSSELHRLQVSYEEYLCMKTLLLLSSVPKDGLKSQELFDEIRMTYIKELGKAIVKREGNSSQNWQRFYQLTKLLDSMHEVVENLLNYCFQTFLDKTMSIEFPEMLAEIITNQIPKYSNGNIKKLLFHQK

Assay [4] can be described thus: qHTS assay for identifying genotoxic compounds that show differential cytotoxicity against isogenic chicken DT40 cell lines with known DNA damage response pathways - wild type cell line (AID 743012). Also: nearly all actives have a fitted effect of over 60% in size. Also: potency is read from the fitted curve at half-maximal effect. The procedure, abridged: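 Wild type DT40, 300 cells/well, ~0.5 h settle at 37 C/5% CO2; compounds in DMSO added by pintool; 40 h at 37 C/5% CO2; CellTiter-Glo, 30 min RT; luminescence.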

The nature of assay [5]: qHTS assay for identifying genotoxic compounds that show differential cytotoxicity against isogenic chicken DT40 cell lines with known DNA damage response pathways - Rev3 mutant cell line (AID 743014). Also: nearly all actives have a fitted effect of over 55% in size. Also: potency is read from the fitted curve at half-maximal effect.
Assay [6] can be described thus: qHTS assay for identifying genotoxic compounds that show differential cytotoxicity against isogenic chicken DT40 cell lines with known DNA damage response pathways - Rad54/Ku70 mutant cell line (AID 743015). Also: nearly all actives have a fitted effect of over 60% in size. Also: potency is read from the fitted curve at half-maximal effect.
Assay [7] can be described thus: qHTS assay to identify small molecule antagonists of the androgen receptor (AR) signaling pathway using the MDA cell line - cell viability counter screen (AID 743041; also: nearly all actives have a fitted effect of over 45% in size). The procedure, abridged: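 MDA-kb2 AR-luc cells (MMTV-luciferase, AR/GR responsive) treated with compounds plus R1881 agonist for 16 h at 37C. CellTiter-Fluor added at 15.5 h; fluorescence read after 30 min in the same wells.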

The nature of assay [8]: qHTS assay to identify small molecule antagonists of the estrogen receptor alpha (ER-alpha) signaling pathway - cell viability counter screen (AID 743074; calls by dose curve;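 also: HEK293 cells carrying ER-alpha-UAS-bla reporter stimulated with 17beta-estradiol; nearly all actives have a fitted effect of over 45% in size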; also: potency is read from the fitted curve at half-maximal effect).
Assay [9] addresses Estrogen receptor (Homo sapiens) (UniProt P03372). The assay can be described thus: qHTS assay to identify small molecule agonists of the estrogen receptor alpha (ER-alpha) signaling pathway (AID 743075; calls by dose curve;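 also: HEK293 GripTite cells with ER-alpha and UAS-driven beta-lactamase reporter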; also: potency is read from the fitted curve at half-maximal effect).
For assay [10] the target is unchanged. Briefly: qHTS assay to identify small molecule agonists of the estrogen receptor alpha (ER-alpha) signaling pathway using the BG1 cell line (AID 743079). Also: nearly all actives have a fitted effect of over 20% in size. Also: potency is read from the fitted curve at half-maximal effect.
Assay [11] is described as follows: qHTS assay to identify small molecule antagonists of the estrogen receptor alpha (ER-alpha) signaling pathway using the BG1 cell line (AID 743080; calls by dose curve; also: nearly all actives have a fitted effect of over 25% in size; also: potency is read from the fitted curve at half-maximal effect). The procedure, abridged: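 Antagonist mode: compounds in DMSO were pinned onto BG1-Luc-4E2 cells alongside 17beta-estradiol agonist, incubated 21.5 h, and ERE-driven luciferase measured with ONE-Glo. Cytotoxicity was multiplexed using CellTiter-Fluor fluorescence.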

Assay [12] is described as follows: qHTS assay to identify small molecule antagonists of the estrogen receptor alpha (ER-alpha) signaling pathway using the BG1 cell line - cell viability counter screen (AID 743081).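 Also: compound given together with 17beta-estradiol as the ER stimulus; series mostly up to about 70 µM; nearly all actives have a fitted effect of over 45% in size.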
The nature of assay [13]: qHTS assay to identify small molecule that activate the aryl hydrocarbon receptor (AhR) signaling pathway - cell viability counter screen (AID 743086). Also: nearly all actives have a fitted effect of over 45% in size. Also: potency is read from the fitted curve at half-maximal effect. The procedure, abridged:
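HepG2-AhR-luc (HG2L7.5c1) cells, 4000/well, treated 24 h at 37 C with compound; viability measured as CellTiter-Fluor fluorescence after 30 min in the same wells as the luciferase read.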

For assay [14], the target named is Peroxisome proliferator-activated receptor gamma (Homo sapiens) (UniProt P37231). The assay can be described thus: qHTS assay to identify small molecule agonists of the peroxisome proliferator-activated receptor gamma (PPARg) signaling pathway (AID 743094; active = well fitted activation curve with a large enough effect in the signal ratio in the repeat runs, not every such curve was filed as active; inconclusive = weak or mixed curves, or effect the other way; inactive = no such curve, though single readings can be large or run the other way; the % refers to the signal ratio). The procedure, abridged:
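Beta-lactamase FRET fluorescence was the read-out after a 1 h room-temperature substrate step, following 17 h compound treatment at 37C of HEK293H cells expressing a UAS-driven bla reporter responsive to PPARg.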

Assay [15] deals with Nuclear receptor subfamily 1 group I member 2 (Homo sapiens) (UniProt O75469). The assay can be described thus: CYP3A4 induction through human pregnane X receptor (PXR) by small molecules, qHTS assay (AID 1346984). Also: nearly all actives have a fitted effect of over 40% in size. Also: potency is read from the fitted curve at half-maximal effect. In short, it runs like this:
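Luminescence readout: luciferase signal after One-Glo (30 min, room temperature), following 3 h at 37C with 3uM final Luciferin-IPA P450 substrate. Cells were DPX-2 (HepG2, PXR/CYP3A4-luc co-transfected) dosed for 24 h.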

Assay [16] can be described thus: qHTS assay to test for compound auto fluorescence at 535 nm (green) in HepG2 cells (AID 720675).
A short description of assay [17]: qHTS assay to test for compound auto fluorescence at 590 nm (red) in HEK293 cells (AID 720679). The procedure, abridged:
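Each well held 2,000 HEK293 cells in medium containing 10% dialyzed FBS. Following 4-5 hr attachment at 37C, 23 nL test compound or DMSO was added; plates sat overnight, and red fluorescence (540/590nm) was recorded.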

Assay [18] can be described thus: qHTS assay to identify small molecule antagonists of the androgen receptor (AR) signaling pathway - cell viability counter screen (AID 743033; also: nearly all actives have a fitted effect of over 45% in size; also: potency is read from the fitted curve at half-maximal effect).
For assay [19], the system named is thyroid hormone receptor (rat, GH3 cells). The assay can be described thus: qHTS assay to identify small molecule agonists of the thyroid receptor (TR) signaling pathway (AID 743066; calls by dose curve).
A short description of assay [20]: qHTS assay to identify small molecule antagonists of the thyroid receptor (TR) signaling pathway (AID 743065). Also: nearly all actives have a fitted effect of over 55% in size. Also: potency is read from the fitted curve at half-maximal effect. The procedure, abridged: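 GH3.TRE-Luc rat pituitary cells (two TREs driving luciferase) were dosed with compound, then stimulated with 1 nM T3 (final) for 23.5 h at 37 C. ONE-Glo luminescence was the read-out, with CellTiter-Fluor fluorescence as the cytotoxicity counter-screen.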

Calls of active or inactive are those of the source. Unless noted, calls follow the shape of the dose curve; as a rule, active = well fitted curve in the direction sought with a large enough effect in the repeat runs; inconclusive = weak or mixed curves; inactive = no such curve, though single readings can be large; an effect the other way counts as inactive or inconclusive.

Peroxisome proliferator-activated receptor gamma (Homo sapiens), sequence (P37231 whole entry, looked up): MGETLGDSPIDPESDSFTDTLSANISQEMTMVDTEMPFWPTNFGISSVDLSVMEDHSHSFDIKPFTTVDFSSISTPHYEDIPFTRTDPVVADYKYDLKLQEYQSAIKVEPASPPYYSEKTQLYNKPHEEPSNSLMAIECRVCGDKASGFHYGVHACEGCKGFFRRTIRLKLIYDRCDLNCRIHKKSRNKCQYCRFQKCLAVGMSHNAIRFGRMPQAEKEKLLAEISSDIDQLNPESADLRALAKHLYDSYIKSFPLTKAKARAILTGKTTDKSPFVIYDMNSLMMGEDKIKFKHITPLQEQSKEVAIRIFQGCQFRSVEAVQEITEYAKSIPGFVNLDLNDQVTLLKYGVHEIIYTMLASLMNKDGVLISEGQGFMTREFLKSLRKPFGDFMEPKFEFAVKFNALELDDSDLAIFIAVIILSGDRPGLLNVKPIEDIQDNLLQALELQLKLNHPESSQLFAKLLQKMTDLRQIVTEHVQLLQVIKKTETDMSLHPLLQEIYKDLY
Estrogen receptor (Homo sapiens), sequence (P03372 whole entry, looked up): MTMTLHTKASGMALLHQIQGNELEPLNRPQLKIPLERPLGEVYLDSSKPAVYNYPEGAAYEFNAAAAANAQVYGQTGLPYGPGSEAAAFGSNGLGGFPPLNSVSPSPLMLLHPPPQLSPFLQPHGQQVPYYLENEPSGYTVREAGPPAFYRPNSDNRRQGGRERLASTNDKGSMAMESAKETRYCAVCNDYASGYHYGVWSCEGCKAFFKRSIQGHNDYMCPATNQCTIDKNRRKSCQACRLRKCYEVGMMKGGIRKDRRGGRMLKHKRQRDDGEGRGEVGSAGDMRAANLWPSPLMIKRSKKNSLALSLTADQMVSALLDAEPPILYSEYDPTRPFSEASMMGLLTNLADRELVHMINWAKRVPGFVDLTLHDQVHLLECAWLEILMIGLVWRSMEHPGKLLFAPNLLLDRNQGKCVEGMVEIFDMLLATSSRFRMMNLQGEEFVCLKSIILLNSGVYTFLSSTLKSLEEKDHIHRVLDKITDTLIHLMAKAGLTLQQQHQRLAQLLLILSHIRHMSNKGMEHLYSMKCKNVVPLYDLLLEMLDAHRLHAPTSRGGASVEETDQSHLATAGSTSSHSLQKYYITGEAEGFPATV

With `CC(C)C[C@H](CN)CC(=O)O`, the Potency result in assay [1], in [2], in assay [3], in assay [4], in assay [5] and in assay [6] was “inactive” in each case. For the same compound, the Potency entry in assay [7], in [8], in assay [9], in [11], in assay [12] and in [13] was “inactive” in each case. For the same compound, the Potency entry in assay [14] and in assay [15] was “inactive” in each case. In addition, the Potency in assay [10] is 13.3 µM (active).
With `COc1ccc2c3c1O[C@H]1C(=O)CC[C@H]4[C@@H](C2)N(C)CC[C@]314`, the Potency entry in assay [1], in assay [16], in assay [4], in assay [5], in assay [6] and in assay [18] was “inactive” throughout. In addition, the Potency result in [7], in assay [19], in assay [9], in assay [10], in [12] and in assay [13] was “inactive” in each case. In addition, the Potency entry in [14] and in [15] was “inactive” in each case. The call in [17] was inactive.
For the compound `Clc1ccc(C(Cn2ccnc2)OCc2csc3c(Cl)cccc23)c(Cl)c1` (centres undefined), the Potency entry in [16], in [2], in assay [7], in assay [8], in assay [11] and in assay [12] was “inactive” each time. In addition, the Potency entry in assay [13] and in assay [14] was “inactive” each time. Moreover, the Potency in assay [15] was 3.98 µM (active).
On to `CCCCCCCCCC(=O)O[C@H]1CC[C@H]2[C@@H]3CCC4=CC(=O)CC[C@]4(C)[C@H]3CC[C@]12C`, for which the Potency result in assay [1], in assay [16], in [2], in [3], in assay [5] and in assay [18] was “inactive” each time. Further, the Potency entry in assay [7], in assay [20], in assay [19], in [8], in [11] and in [12] was “inactive” each time. Besides, the Potency result in [13], in [14] and in assay [15] was “inactive” each time. The results for the Potency in [9] and in assay [10] were 10.7 µM [inconclusive] (active) and 0.335 µM (active), respectively.
Turning to `CO[C@H]1[C@@H](O)C[C@H](O[C@H]2[C@@H](O)C[C@H](O[C@H]3[C@@H](O)C[C@H](O[C@H]4CC[C@@]5(C)[C@H](CC[C@@H]6[C@@H]5C[C@@H](O)[C@]5(C)[C@@H](C7=CC(=O)OC7)CC[C@]65O)C4)O[C@@H]3C)O[C@@H]2C)O[C@@H]1C`, the Potency in assay [1] is 0.0841 µM (active); in [4], 0.531 µM (active); in assay [5], 0.668 µM (active); in assay [6], 0.668 µM (active). In addition, the Potency entry in assay [16], in assay [20], in assay [19], in assay [9], in assay [12] and in assay [15] was “inactive” throughout.
Regarding `C[C@]12CC[C@H](O)C[C@H]1CC[C@@H]1[C@@H]2CC[C@]2(C)[C@@H](c3ccc(=O)oc3)C[C@H]3O[C@]132`, the outcome in [17] was inactive. In addition, the Potency result in assay [2], in assay [3], in assay [19], in assay [9], in [12] and in assay [13] was “inactive” each time. The Potency in [4] was 7.5 µM (active); in assay [5], 13.3 µM (active); in assay [6], 13.3 µM (active); in assay [18], 1.34 µM (active); in [8], 1.34 µM (active); in assay [10], 0.944 µM (active). Moreover, the Potency in [15] is 5.01 µM (active).
On to `CN(C)[C@H](Cc1ccccc1)c1ccccc1`, for which the Potency result in [16], in [3], in [4], in assay [5], in [6] and in [18] was “inactive” throughout. The Potency result in [7], in assay [20], in assay [19], in assay [8], in assay [9] and in [10] was “inactive” in each case. Moreover, the Potency result in assay [11], in assay [12], in assay [14] and in assay [15] was “inactive” each time. Moreover, the compound was classed as inactive in [17].
As to `CCN(CC)CCO[C@H]1CC[C@@]2(C)C(=CC[C@@H]3[C@@H]2CC[C@]2(C)C(=O)CC[C@@H]32)C1`, the Potency result in [1], in assay [16], in assay [2], in [18], in [19] and in [9] was “inactive” each time. In addition, the Potency entry in assay [10], in assay [11], in [12], in assay [13] and in assay [14] was “inactive” each time. Further, in assay [17], the call was inactive. Further, the Potency in assay [5] is 0.531 µM (active); in assay [6], 1.33 µM (active); in assay [20], 21.1 µM (active); in [15] it was 7.94 µM (active).
Turning to `Cc1cccc(C(C)c2cnc[nH]2)c1C` (centres undefined), the Potency entry in [1], in assay [16], in assay [2], in [3], in assay [18] and in [7] was “inactive” throughout. For the same compound, the Potency entry in [20], in assay [19], in assay [8], in assay [12], in assay [13] and in [15] was “inactive” in each case. Further, the result in assay [17] was inactive.
Take `CCCCC[C@@H](O)C1C(=O)OC(C)[C@H](O)/C=C/C=C/C=C/C=C/C=C(\C)C(O)C(O)C(O)C[C@H](O)C[C@H](O)C[C@H](O)C[C@H](O)C[C@@H]1O` (some centres undefined): the Potency entry in [1], in assay [16], in assay [3], in [4], in assay [5] and in assay [6] was “inactive” each time. The Potency result in assay [18], in [7], in [20], in [19], in [8] and in [9] was “inactive” throughout. Besides, the Potency result in assay [10], in assay [11], in [12], in assay [14] and in [15] was “inactive” throughout. Also, the result in assay [17] was inactive.
Consider `Cc1nnc2n1-c1ccc(Cl)cc1C(c1ccccc1)=NC2`, for which the Potency entry in assay [1], in assay [2], in assay [3], in [4], in assay [5] and in assay [18] was “inactive” in each case. For the same compound, the Potency entry in assay [19], in [8], in assay [9], in [12], in assay [13] and in assay [15] was “inactive” throughout. Further, the compound was called inactive in [17]. The Potency in assay [20] was 26.6 µM (active); in [11] it was 11.9 µM (active).
Regarding `F/C(COc1ccc2c(c1)[nH]c1ccccc12)=C1/CN2CCC1CC2`, the Potency result in assay [1], in assay [16], in [3], in assay [18], in assay [7] and in assay [9] was “inactive” in each case. In addition, the Potency entry in [10] and in assay [15] was “inactive” each time. Also, the Potency in [4] is 5.96 µM (active); in [5], 8.41 µM (active); in assay [6], 7.5 µM (active); in assay [20], 8.41 µM (active); in assay [13] it was 21.1 µM (active).
Turning to `C[C@]12CCC(=O)C=C1C=C[C@@H]1[C@@H]2CC[C@@]2(C)[C@H]1CC[C@@]2(O)CCC(=O)O`, the Potency result in assay [1], in assay [16], in assay [2], in [3], in assay [18] and in [20] was “inactive” each time. The Potency entry in assay [19], in assay [12], in assay [13], in assay [14] and in [15] was “inactive” each time. Moreover, the compound was classed as inactive in assay [17].

The values are drawn from PubChem BioAssay (Tox21).
